Bioassay records from PubChem.
Compounds with a hit are over-represented: about 9.3% of the library has one in this group of screens.
NADH enzymes – blocks coupling enzymes of NAD/NADH assays; IC50, µM (titrated, usually from 10 µM), for the others: top-dose inhibition; AID 774; 65,000 compounds, 0.02% hits; coupled PK/LDH NADH assays, four targets;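 active means single-dose screening hits from any of four coupled enzyme assays that gave an IC50 when retested across doses; inconclusive means no clear call, values can overlap the other calls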;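 further: the DPM-DC format reads NADH fluorescence rather than 340 nm absorbance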
M1 antagonist – blocks the rat M1 muscarinic receptor response to acetylcholine | CHO-M1 cells, Fluo-4 calcium, ACh EC80 antagonist mode; hits give low values | B-score at 10 µM | 64,000 compounds, 3.4% hits | P08482;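 active means calcium fluorescence response, raw or row-and-column corrected B-score, differing from the plate sample mean either way at a set confidence level, mostly lower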
Target sequence (P08482 whole entry, looked up): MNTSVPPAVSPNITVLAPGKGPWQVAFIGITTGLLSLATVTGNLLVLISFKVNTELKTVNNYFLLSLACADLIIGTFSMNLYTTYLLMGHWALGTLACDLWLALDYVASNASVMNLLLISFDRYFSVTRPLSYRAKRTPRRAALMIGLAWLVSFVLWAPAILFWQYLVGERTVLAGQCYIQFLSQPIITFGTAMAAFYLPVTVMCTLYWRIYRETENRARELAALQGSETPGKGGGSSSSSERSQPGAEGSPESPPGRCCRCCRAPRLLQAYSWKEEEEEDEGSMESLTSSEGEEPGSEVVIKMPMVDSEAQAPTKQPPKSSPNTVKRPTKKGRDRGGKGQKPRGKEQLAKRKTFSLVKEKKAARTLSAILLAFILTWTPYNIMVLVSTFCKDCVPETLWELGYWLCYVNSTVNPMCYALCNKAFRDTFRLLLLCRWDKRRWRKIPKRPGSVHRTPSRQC
Fluor 339 460 – intrinsic fluorescence of library compounds, ex339/em460 – biochemical, MLSMR library, data from DPM-DC assay, artefact control, profiling panel; fluorescence fold increase at 10 µM; 65,000 compounds, 5.5% hits; compound autofluorescence, ex339/em460 nm, NADH buffer; hits give high values; 1 = no-compound wells, NADH background; AID 709;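 active means at 10 µM, mean starting fluorescence two-fold or more over control wells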;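 further: signal is the first read of a kinetic run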
M1 agonist – agonists of M1 muscarinic receptor; CHO-M1 cells, Fluo-4 calcium fluorescence, agonist mode; hits give high values; B-score at 10 µM; 64,000 compounds, 3% hits; AID 626;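 active means fluorescence rise, raw or as B-score row- and column-corrected plate score, outside the 99.7% band of its plate's samples, either direction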
Abs 340nm – compound absorbs light at 340 nm; compound absorbance at 340 nm, fold over control; fold change at 10 µM; 65,000 tested, under 10 active; AID 708;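 active means at 10 µM dose, initial 340 nm absorbance at least 2 fold that of control wells; inactive means change under 2 fold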;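 further: initial absorbance extrapolated from kinetic A340 decline of NADH oxidation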
Htt clearance – compounds clearing mutant huntingtin protein | 47,000 compounds, 0.42% hits | AID 853 | inhibition, % at 1.5 µM | HeLa Exon1htt(103Q)mCFP, aggregate imaging; zero = plate's median compound well;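 active means inhibition of aggregate fluorescence above about 70%, also judged a hit by eye on the cell image, limit read from the data, passing the limit was not always enough; inconclusive means no rule stated for this call; inactive means not judged a hit on image review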;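 further: cells exposed to compound for three days before fixation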
M1 agonist conf – confirmation of rat M1 muscarinic receptor agonists | shares compounds with M1 agonist | CHO-M1 cells, Fluo-4 calcium fluorescence, agonist mode; actives lie on both sides | fluorescence change (max-min) at 10 µM | 1,700 compounds, 19% hits;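 active means fluorescence change differs from the solvent-only DMSO control mean at a set confidence level in both duplicate runs; inconclusive means differs from solvent-only control mean in just one of two runs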;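 further: an EC20 dose of acetylcholine follows compound addition during the same imaging run; raw fluorescence intensity difference in instrument units with no normalization to controls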
M4 agonist ctr – rat M4 muscarinic agonism, M1 counter-screen. AID 1741. shares compounds with M1 agonist. CHO M4/Gqi5 cells, Fluo-4 calcium fluorescence, agonist mode; actives lie on both sides. fluorescence change (max-min) at 10 µM. 1,700 compounds, 9% hits;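 active means fluorescence change differing from the plate's solvent-only control wells at 99.7% confidence in both duplicates, whether higher or lower; inconclusive means differs from solvent controls in only one of two duplicates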
Starred values were filed as active, the others as inactive; u = inconclusive; x = no result given.

SMILES | NADH enzymes | M1 antagonist | Fluor 339 460 | M1 agonist | Abs 340nm | Htt clearance | M1 agonist conf | M4 agonist ctr
CN(C)c1nc(OCCNC(=O)COc2ccccc2Cl)nc(N(C)C)n1 | x | x | x | x | x | -10 | x | x
CCn1nc(C)c(/C=C2\CCCC3=C2OC(N)=C(C#N)C3c2c(C)nn(CC)c2C)c1C (configuration not stated) | 6% | 0.5 | 1.3 | 14* | 1.1 | x | 100* | u
N#CC1=C(N)NC(SCC(=O)Nc2ccccc2)=C(C#N)C12CCCC2 | 7% | -0.31 | 1.1 | 2.9* | 1.1 | -24 | 7.5 | -5.3
CCN1CCN(c2nc3c(C)cccn3c(=O)c2/C=C(\C#N)S(=O)(=O)c2ccc(C)cc2)CC1 | 2% | -0.53 | 1.1 | 9.7* | 1 | 6 | u | 40
CCC(=O)NC(Nc1sc2c(c1C(=O)OC)CCN(C)C2)(C(F)(F)F)C(F)(F)F | x | x | x | x | x | 10 | x | x
Cc1ccc(S(=O)(=O)NCCN=C(CN2CCCC2)NS(=O)(=O)c2ccc(C)cc2)cc1 | 8% | 0.0064 | 0.99 | -0.16 | 0.99 | x | x | x
COc1ccc2nc3c(cc2c1)c(NC(=O)C1CCCO1)nn3CC(C)C (configuration not stated) | 8% | -0.82 | 3.7* | 4.3* | 1 | x | 3.3 | -23
CC1CCCCN1S(=O)(=O)c1ccc(C(=O)Nc2nnc(-c3ccccc3Cl)o2)cc1 (configuration not stated) | 6% | 0.015 | 1.3 | -2.5* | 1.1 | x | u | -45
O=C(c1cccs1)c1no[n+]([O-])c1C(=O)c1cccs1 | 5% | -3.2* | 1 | 12* | 1 | x | 21 | -3.2
Cc1ccc(CN2C(=O)CCC2C(=O)NCCN2CCN(c3cccc(Cl)c3)CC2)cc1 (configuration not stated) | 7% | 0.086 | 1.1 | -0.15 | 1 | x | x | x
CCCCCCc1cc2cc(-c3nnc(-c4ccccc4O)o3)c(=O)oc2cc1O | 11% | 3.3* | 1.7 | 317* | 1.1 | x | 781* | 843*
CC1=CCC(C(=O)O)C(C(=O)O)C1 (configuration not stated) | 2% | 0.29 | 1.1 | -2.5e-05 | 1 | 27 | x | x
CCOC(=O)Cc1csc(NC(=O)CSc2nnc(-n3nc(C)cc3C)c3ccccc23)n1 | 5% | -0.72 | 1 | 4.7* | 1 | 26 | 0.18 | -20
COc1cc2c(cc1OC)C1=C(C#N)CN(C3CCCCC3)CN1CC2 | 7% | -0.4 | 1.2 | 5.1* | 1.1 | x | -7.1 | -17
COc1cccc(N2CCN(C3CCCC(C)C3)CC2)c1 (configuration not stated) | 3% | -0.4 | 1.1 | 3.6* | 1 | 39 | -12 | -24
CC(C)CCN1CN(S(=O)(=O)c2cccs2)c2nc3ccccc3nc21 | x | x | x | x | x | 8 | x | x
Cc1ccc(C)c(N2CCN(C(=O)COc3cc(=O)n(C)c4ccccc34)CC2)c1 | 4% | 0.46 | 1.1 | 5.5* | 1 | 29 | -8.6 | -37
O=C(OCC(=O)N1CCN(C(=O)c2ccco2)CC1)c1cn(-c2ccccc2)nc1-c1ccccc1 | 6% | -0.4 | 1.1 | 4.5* | 0.98 | x | u | -51
c1ccc(CC2CCN(Cc3nc(-c4ccccc4)no3)CC2)cc1 | 3% | -0.27 | 1.1 | -0.26 | 1 | -4 | x | x
CCCc1nc(SCC(=O)NCc2ccc3c(c2)OCO3)c2c(=O)n(C)c(=O)n(C)c2n1 | 4% | 0.12 | 1.1 | 0.56 | 1 | x | x | x
CC1CN(c2nc3ccccc3nc2C(C#N)C(=O)NC2CCCCC2)CC(C)O1 (configuration not stated) | 4% | 0.1 | 1.2 | 41* | 1 | x | -31* | -62
Cc1nc2ccccc2c2oc(C(=O)NCc3ccc4c(c3)OCO4)cc12 | 2% | -2* | 1.1 | 2.6* | 1 | x | -8.3 | -35
CC(C)c1nc(SCC(=O)N2CCOCC2)c2c(=O)n(C)c(=O)n(C)c2n1 | 5% | -0.03 | 1.1 | 8.3* | 0.99 | 10 | -23 | -32
O=C1c2ccccc2C(=O)N1CCCOc1ccccc1 | 4% | -0.098 | 1.1 | -0.014 | 1 | -18 | x | x
O=C(Nc1ccc2c(c1)oc1ccccc12)N1CCOCC1 | 5% | 0.96 | 1.1 | 0.0075 | 1.1 | -18 | x | x
SMILES | NADH enzymes | M1 antagonist | Fluor 339 460 | M1 agonist | Abs 340nm | Htt clearance | M1 agonist conf | M4 agonist ctr
Cc1cc(C(=O)CSc2nc3ccccc3c(=O)n2C)c(C)n1Cc1ccc2c(c1)OCO2 | 5% | -0.28 | 1.1 | 5.7* | 1 | x | -19 | -1.2
Cc1ccc(-c2noc(CCC(=O)NCCCN3CCN(c4ccc(F)cc4)CC3)n2)cc1 | 5% | -2.6* | 1.1 | 5.3* | 0.98 | -124 | 10 | -29
COC(=O)c1[nH]c2cccc(OC)c2c1NC(=O)CCN1CCC(C)CC1 | 8% | -0.27 | 2 | -0.41 | 1.1 | x | x | x
CCc1nc2ccccc2c(=O)n1CCCCn1c(CC)nc2ccccc2c1=O | 8% | 0.98 | 1.1 | -0.23 | 0.96 | x | x | x
Cc1cc(C)n(-c2nc(NCC3CCCO3)c3c4c(sc3n2)COC(C)(C)C4)n1 (configuration not stated) | 8% | -0.99 | 3.7* | 3.4* | 1.1 | x | -18 | -17
CCCCn1c2nc3ccccc3nc2c2c(=O)n(CCC(C)C)cnc21 | 1% | -1.8 | 1.8 | 0.039 | 1 | x | x | x
O=c1c2[nH]c3ccccc3c2ncn1Cc1ccccn1 | 9% | 0.75 | 1.5 | -0.45 | 1 | 56 | x | x
COC(=O)COc1ccc2c(=O)c(Oc3ccccc3)c(C)oc2c1 | 4% | -0.054 | 1.1 | -0.49 | 1 | x | x | x
CCCCCn1c(CCNC(=O)c2cccs2)nc2ccccc21 | 2% | 0.39 | 1.1 | 11* | 0.99 | x | -30* | -79
Cn1c(=O)c2c(SCC(=O)N3CCCc4ccccc43)nc(C3CC3)nc2n(C)c1=O | 2% | -2.6* | 1.1 | 3.8* | 1.1 | x | -28* | u
Cc1ccc(F)cc1NC(=O)c1cccc2nccnc12 | 5% | 0.12 | 1 | -0.5 | 1 | x | x | x
COc1ccc(CCNc2ncnc3c2oc2ccccc23)cc1OC | 6% | -4.1* | 1.1 | 7.1* | 1 | 6 | 17 | 4.6
Cc1ccc(-n2c(-c3ccncc3)nnc2-c2cccs2)cc1 | 4% | 0.91 | 1.3 | 0.97 | 0.99 | 53 | x | x
c1ccc(N2CCN(c3nnc(Cc4cccnc4)c4ccccc34)CC2)nc1 | 1% | -2.9 | 1.1 | 3.6* | 1 | 24 | -12 | u
COc1ccc(-c2noc(CCC(=O)NCCN3CCN(c4ccccc4F)CC3)n2)cc1 | 0% | -1.6 | 1.1 | 5* | 1.1 | x | -14 | -62
